The supplement of paper PMC6555819

Assays:
Assay in all cases: PBM binding z-score (relative to random genomic background probes); higher = stronger binding; sequences stand for … in GC…GCGATTGACAGCGTAGAATGAAGG
[1] = tested on: PPARg:RXRa DBDmut IVT, anti-RXR (DBD mutation: RXRa K156A/R161A, NR concentration 270 nM, RXRa partner concentration 90 nM)
How it was run: (§1)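 Binding z-scores were set against random background probes. The data came from custom Agilent 4×180K protein-binding microarrays carrying double-stranded probes with 34-nt variable regions, incubated 1 h with ligand-free nuclear receptor dimers. Partner-specific antibodies detected binding, and scanned fluorescence was regression-normalized.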

[2] = tested on: PPARg:RXRa IVT, anti-PPARg (NR concentration 270 nM, RXRa partner concentration 90 nM)
How it was run: as §1

[3] = tested on: PPARg DBDmut:RXRa IVT, anti-PPARg (DBD mutation: PPARg1 K132A/R137A, NR concentration 270 nM, RXRa partner concentration 90 nM)
How it was run: as §1

[4] = tested on: PPARg DBDmut IVT, anti-PPARg (DBD mutation: PPARg1 K132A/R137A, NR concentration 270 nM)
How it was run: as §1

[5] = tested on: PPARg homodimer (NR concentration 180 nM)
How it was run: as §1

[6] = tested on: PXR:RXRa (NR concentration 270 nM, RXRa partner concentration 90 nM)
How it was run: as §1

[7] = tested on: PXR homodimer (NR concentration 270 nM)
How it was run: as §1

[8] = tested on: RARa:RXR (NR concentration 270 nM, RXRa partner concentration 90 nM)
How it was run: as §1

[9] = tested on: RARa homodimer (NR concentration 270 nM)
How it was run: as §1

[10] = tested on: RARb:RXRa (NR concentration 270 nM, RXRa partner concentration 90 nM)
How it was run: as §1

Sequence | PBM binding z-score [1] | PBM binding z-score [2] | PBM binding z-score [3] | PBM binding z-score [4] | PBM binding z-score [5] | PBM binding z-score [6] | PBM binding z-score [7] | PBM binding z-score [8] | PBM binding z-score [9] | PBM binding z-score [10]
CCTACAGGGCCAAGGTCATTGATCAGTCAAAGCA | 0.158 | 1.47 | -0.788 | -0.319 | 1.8 | 3.54 | 1.53 | 3.67 | 0.267 | 3.47
AGCTCTAGGTAAAAGTTCAGTGAATCCCGAGGAT | 2.59 | 2.87 | -0.0694 | 0.333 | 0.844 | 1.73 | 1.44 | 1.55 | 0.488 | 2.4
CAAACTAGGTCAAAGGTCAGAGTCGAGCCAACCA | 8.97 | 9.43 | 6.85 | 6.78 | 5.97 | 6.67 | 1.28 | 8.46 | 3.04 | 5.44
CGTCAAAGTTCATGGTAACGTAACAGAAAGCAGC | 0.9 | 2.06 | 1.17 | 1.03 | 3.91 | 4.52 | 2.84 | 3.68 | 1.6 | 5
CCAGACAGGTGAAAGGTAACTCACTCTGGTACGC | 2.36 | 3.27 | -0.16 | 0.145 | 1.28 | 0.983 | 0.186 | 1.84 | 0.159 | 1.26
ACTAGCAGGCCAAGGGTGACTCAAGATTAGTCCG | 0.931 | 1.84 | -0.0543 | -0.633 | -0.412 | -0.0749 | -0.354 | 0.264 | -0.894 | 0.8
AATACAGGGTCACTAGGTCAGAGTAGGTACGAAT | 5.74 | 6.99 | 2.72 | 2.61 | 4.65 | 4.34 | 1.23 | 5.62 | 1.85 | 4.67
TCTCGGAGGACACGAAAGGTCAGTGCTCGACATC | 1.47 | 1.67 | -0.413 | -0.365 | 3.45 | 3.79 | 0.68 | 4.07 | 1.12 | 4.13
ATCGAAAGGTCGAAGGTGAGTACACCCACCCGAA | 0.019 | 2.74 | 1.5 | 0.329 | 1.98 | 3.49 | 0.469 | 4.08 | 1.18 | 3.9
CTCGAAAGGTCGTGGTCAGGTGAGTATACCAAAC | 0.883 | 2.33 | -0.0163 | 0.484 | 2.21 | 3.61 | 0.127 | 4.47 | 0.777 | 4.04
TAGCCTAGGTCATTCAGGGGCTAGTATAGAAAGC | 1.49 | 2.56 | -0.0413 | 0.573 | 1.3 | 2.36 | -0.268 | 2.79 | -0.106 | 3.76
CGTCCAAGGTCCATGCTAGGTCAGTGAAAGCATT | 0.0985 | 0.351 | -0.956 | -1 | 0.21 | 0.422 | -0.0884 | 1.35 | -0.265 | 1.7
TTACCAAGGTAAAAGGTCGTTGATGCACGCCTTG | 0.76 | 3.59 | 0.399 | 0.573 | 1.67 | 3.07 | 0.505 | 4.08 | 0.101 | 2.28
CGTCCAACGTCAAGGTCAGTGAAAGAGACTCGAA | -0.074 | -0.0705 | -0.79 | -0.354 | 1.13 | 1.59 | 0.288 | 1.99 | 0.37 | 3.35
CAAACTAGGTCACAGAGGACAAAGTCCGTGCGTA | 8.78 | 9.01 | 7.7 | 3.32 | 4.15 | 3.52 | 2.3 | 3.22 | 1.21 | 4.54
CATACACGGTCAGCTAGGCCAGAGTAGGGACGGC | -0.275 | 0.556 | 0.102 | 0.44 | 0.0796 | -0.388 | -0.264 | -0.295 | 0.385 | 2.49
AGTCAAAGTTCACTAGGCAACGTAAGATTCAGCT | 1.55 | 3.93 | 1.31 | 0.663 | 1.75 | 3.81 | 2.09 | 3.04 | 0.611 | 4.78
ATCGAAAGGTCGCAGGTGAGTATACCCACCCGAA | 0.692 | 2.78 | 1.46 | 0.551 | 1.95 | 2.89 | 0.199 | 3.82 | 0.721 | 4.09
TCTAGCTGGTCAAAGGTCACACACTCGAAATGCG | 2.35 | 5.48 | 0.807 | 1.12 | 4.18 | 6.12 | 0.771 | 7.74 | 2.13 | 4.89
TAGCCTAGGTCATTTGGCCAGTATAGTACGCATC | 1.38 | 2.47 | 0.221 | 0.0367 | 0.566 | 1.61 | -0.0591 | 2.08 | -0.227 | 3.67
CCTAGTAGGTTATGGGGCATTCAGGCAACGGTGA | 4.52 | 5.34 | 0.403 | -0.728 | 1.28 | 0.0613 | 0.02 | 0.431 | 0.456 | 1.13
CCTAGCAGACCAATCTGGGTCACTCAAGGCTTGA | 4.01 | 4.87 | 0.573 | -0.876 | 0.484 | 0.638 | -0.509 | 1.57 | -0.18 | 0.96
CATACAGGGTCATCTAGGCCAGAGTAGGGACGGC | 1.89 | 3.92 | 1.57 | 0.152 | 1.63 | 3.65 | 0.88 | 4.05 | 0.656 | 4.3
CCTAGTTGGTCAGGAAGTCACACACCGGATATGA | 0.63 | 0.621 | -0.0162 | 0.0813 | 1.03 | 0.246 | 0.549 | 0.014 | 1.63 | 0.892

Sequence | PBM binding z-score [1] | PBM binding z-score [2] | PBM binding z-score [3] | PBM binding z-score [4] | PBM binding z-score [5] | PBM binding z-score [6] | PBM binding z-score [7] | PBM binding z-score [8] | PBM binding z-score [9] | PBM binding z-score [10]
TATACAGGGTCTAAGGCCAGAGTACGAATGTCGA | -0.0368 | 0.912 | 0.973 | 0.725 | 0.023 | -0.0788 | 0.0324 | -0.102 | 0.373 | 0.935
AGAATGAGGTTAACAAAGATCAGGGAAACGCTTG | 3.76 | 3.12 | 0.964 | 0.512 | 0.76 | 1.72 | 0.159 | 2.07 | 1.01 | 2.01
CCTACTGGGCCAAGGTCATTGACCAGTCAAAGCA | 3.82 | 4.84 | -0.707 | -1.06 | 1.94 | 3.71 | 1.37 | 3.95 | -0.225 | 3.45
CAAACTAGGTCACGAAAGGTCAAAATCGAATGAC | 8.56 | 8.77 | 2.54 | 2.48 | 5.97 | 6.92 | 3.06 | 7.6 | 4.93 | 5.41
TCTTGTAGATCAAAGGTCAAGAAAGCCGAAGCCT | 2.63 | 4.93 | -0.0392 | 0.612 | 2.55 | 4.83 | 0.853 | 6.09 | 0.488 | 4.74
CCTAGCAGGCCACGGTCACTCAAGCATTTCGCTT | 2.28 | 1.83 | -0.92 | -1.29 | 0.115 | -0.147 | -0.385 | 0.307 | -0.0441 | 1.95
ATCGAAAGGTGGACGAGGTGAGTATACACCGTTT | -0.328 | 0.716 | 0.496 | 0.266 | 0.223 | 0.219 | 0.0997 | 0.702 | 0.444 | 0.89
TGGCCTAGGTCATGCGGGCCAGTATAGTGTCGGC | 1.03 | 2.44 | -0.76 | -1.48 | 0.35 | 1.12 | -0.591 | 2.07 | -0.739 | 3.53
TCATATAGGTGAAAGGTGAAAGTCGGTGTGGTAA | 7.6 | 7.55 | 3.38 | 1.28 | 3.1 | 3.01 | 0.351 | 4.34 | 1.1 | 2.78
TGAATGAGGTCAAAGATCAGGGAACGTGGCGTCG | 5.48 | 6.25 | 2.11 | 0.903 | 2.17 | 5.41 | 1.74 | 6.5 | 1.38 | 4.99
CCTTACGGGTCACTCCATGTTATAGCATCGGAGT | 2.24 | 3.12 | 0.606 | 0.266 | 2.26 | 2.73 | 0.163 | 3.26 | 0.537 | 3.59
GCTGCTAGGTCGACTGATGGTCAGCTAAAGCTCG | 1.27 | 0.463 | -1.49 | -1.06 | -0.687 | -0.436 | -1.21 | 0.0289 | -1.87 | 1.37
CCCACTGGGGCAAAGGTTACCATACTCAGTACGA | 5.25 | 7.1 | 0.141 | -0.557 | 1.73 | 2.41 | -0.111 | 3.81 | 0.0182 | 2.37
GGTACGAGGGCAAAGTTGATAGCATCTGTCGACG | 2.41 | 3.4 | 0.0227 | -1.04 | 1.2 | 0.895 | 0.0381 | 1.42 | -0.085 | 2.33
CGTCCAAGGTCAGAGAGGTCAGTGTATGCCGAGT | 2.75 | 3.39 | -0.0469 | 0.446 | 3.62 | 5.92 | 12.1 | 5.19 | 1.5 | 5.16
CGTCCAAGGTCAGAGAGGTCAGTGACTGCCGAGT | 3.1 | 3.54 | -0.0571 | -1.2 | 5.16 | 6.06 | 11.3 | 5.75 | 2.55 | 5.28
ATATGTAGGTTCCATCCGGGTCATTCAGGCTATG | 4.13 | 4.29 | 1.99 | 1.93 | 2.32 | 3.14 | 2.22 | 2.86 | 0.215 | 1.43
CCTACTGGGCCATGAAAGGTCATTGATTCAGTGA | 4.45 | 4.58 | 0.322 | 0.328 | 3.71 | 5.2 | 1.71 | 5.37 | 1.41 | 3.62
ACTAGTTGGTCAGCTGGGGTCACACACAATTCGG | 1.23 | 2.46 | 0.596 | -0.0449 | 2.5 | 5.82 | 1.23 | 6.17 | 0.784 | 3.33
TAGCCTAGGTCAAGCGGGCCAGTATAGTGTCGGC | 2.36 | 2.99 | -0.422 | -0.858 | 0.96 | 1.38 | -0.618 | 2.42 | -0.521 | 4.04
CCTAGCCGGCCAATCTGGGTCACTCAAGGCTTGA | 3.39 | 4.68 | -0.873 | -0.666 | 0.858 | 1.03 | -0.396 | 2.24 | -0.278 | 1.4
ACTTACGGGTCAACGGGGTTATAGCACGCGTATA | 3.04 | 4.81 | 1.21 | 1.3 | 2.83 | 5.57 | 2.28 | 5.87 | 0.668 | 4.47
ACTCGGAGGACAAAGGTAAGAGCTACGCCAGTGA | 0.286 | -0.0365 | -0.619 | -1.09 | 0.21 | -0.339 | -0.386 | -0.0753 | -0.128 | 1.17
CCTTACGGGTCAGTGACAGGTTATAGCATTTGGA | 1.83 | 1.86 | 0.385 | 0.16 | 1.97 | 2.36 | 0.241 | 3.19 | 0.476 | 3.5
